Hits are enriched below; roughly 18% of the tested compounds scored in any of these assays.
TDP1 inh – TDP1 (human) enzyme inhibition. Q9NUW8. recombinant TDP1, AlphaScreen DNA substrate cleavage. Potency, µM (doses to about 130 µM), for inactives: at the highest dose activity change, negative = inhibition, most hits filed as inhibitors. actives 0.28% (n = 350,000). AID 485290; further: potency means the concentration at half of the fitted maximal effect; nearly all actives have a fitted effect of over 40% in size
Target sequence (Q9NUW8 whole entry, looked up): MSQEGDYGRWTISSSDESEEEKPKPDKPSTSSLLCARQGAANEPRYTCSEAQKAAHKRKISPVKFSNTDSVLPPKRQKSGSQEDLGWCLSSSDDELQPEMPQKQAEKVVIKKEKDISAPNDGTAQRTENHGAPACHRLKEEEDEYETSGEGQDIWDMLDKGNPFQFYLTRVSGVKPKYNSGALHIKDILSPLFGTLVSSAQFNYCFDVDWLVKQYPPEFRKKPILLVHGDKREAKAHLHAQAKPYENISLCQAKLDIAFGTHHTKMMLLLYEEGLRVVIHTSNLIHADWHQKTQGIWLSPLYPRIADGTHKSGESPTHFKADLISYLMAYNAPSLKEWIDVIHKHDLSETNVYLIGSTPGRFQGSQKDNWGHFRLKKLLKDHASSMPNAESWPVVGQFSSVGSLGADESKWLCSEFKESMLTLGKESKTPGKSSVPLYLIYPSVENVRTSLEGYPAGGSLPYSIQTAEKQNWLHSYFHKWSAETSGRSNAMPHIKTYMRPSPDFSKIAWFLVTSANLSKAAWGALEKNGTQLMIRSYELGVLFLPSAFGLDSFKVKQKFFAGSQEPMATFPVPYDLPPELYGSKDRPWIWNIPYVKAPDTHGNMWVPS
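E. coli-derived human Tdp1, 1 nM final. Cpd preinc 15 min RT; substrate 15 nM final, 5 min RT; AS bead mix 10 ug/ml final, 10 min RT. Signal loss = tyrosine-FITC cleavage. No-enzyme wells = max signal.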
DT40 TDP1 no CPT – qHTS for Inhibitors of human tyrosyl-DNA phosphodiesterase 1 (TDP1): qHTS in cells in absence of CPT; AID 686978, 2013; Potency, µM (top dose mostly 46.2 µM), for inactives: top-dose activity change, negative = growth inhibition, hits mostly inhibitors; actives 15% (n = 420,000); DT40 Tdp1-/- hTDP1 cells, no CPT, ATP luminescence, 48 h; further: potency means the concentration at half of the fitted maximal effect; nearly all actives have a fitted effect of over 55% in size
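DT40 Tdp1-/-;hTDP1 cells, no CPT (DMSO vehicle only), 400 cells/well; compounds pin-transferred; ≥48 hr, 37 °C; CellTiter-Glo 30 min RT dark, luminescence read.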
DT40 TDP1 CPT – DT40-hTDP1 cell growth loss with CPT; chicken DT40 Tdp1-/-;hTDP1 cells + 20 nM CPT, ATP luminescence, 48 h; Potency, µM (titrated, usually from 46.2 µM), inactives show at the highest dose activity change, negative = growth inhibition, actives largely listed as inhibitors; actives 12% (n = 420,000); further: potency means the concentration at half of the fitted maximal effect; nearly all actives have a fitted effect of over 55% in size
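Chicken DT40 Tdp1-/- cells complemented with human TDP1, 400 cells/well, exposed to compounds plus 20 nM camptothecin for at least 48 h at 37 C; viability read as ATP content by CellTiter-Glo luminescence.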
Six1-Eya2 inh – inhibitors of human Six1/Eya2 interaction. AlphaScreen GST-Six1/His-Eya2 binding, biochemical; hits give low values. activity change, % (concentration not given with the values). actives 0.56% (n = 360,000). AID 651725; in the data active means activity change below about -65%; inconclusive means mostly about -30% to -63%
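Six1/Eya2 binding was read as AlphaScreen signal after compounds were pinned into GST-Six1 plus His-tagged Eya2 (5X stock 250/500 nM) in pH 8.0 Tris/NaCl/TCEP buffer, beads added, then incubated 1 h, 37 C, dark.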
IL-1B inflam inh – inhibitors of inflammasome signaling (IL-1 beta secretion); activity change, % at 57.5 µM; AID 743279; actives 4.7% (n = 360,000); THP-1 LPS/ATP IL-1B secretion, AlphaLISA, 16 h; hits give low values; in the data active means activity change below about -50%; inconclusive means mostly about -30% to -49%
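THP-1 cells pretreated 1 hr with compounds (up to 57.5 uM final), then stimulated with LPS (250 ng/mL final) plus ATP (1.25 mM final); secreted IL-1B measured by AlphaLISA after 16 hr, decreased signal indicating inhibition.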
CtBP-E1A blk – blocks the CtBP interaction with E1A | AlphaScreen GST-E1A/His-CtBP binding, 1536-well; hits give low values | activity change, % (no concentration beside the values) | actives 0.49% (n = 340,000); in the data active means activity change below about -65%; inconclusive means mostly about -30% to -63%
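Homogeneous bead-based format: GST-tagged E1A captured on glutathione donor beads, His-tagged CtBP on nickel acceptor beads; compounds precede bead addition by 2 h at 37 °C.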
* marks the source's active call; other numbers are inactive results; ? = inconclusive; . = no result given; [ ] = dose if it differs, or a comment. Unless noted, the call rests on the fitted dose curve; in most records, active means well fitted curve in the direction sought with a large enough effect; inconclusive means small, poorly fitted or top-dose-only effect, or another doubt; inactive means no such curve, though single readings can be large; an effect the other way counts as inactive or inconclusive. On the % scale 0 is the no-effect control and ±100 the full control effect.

SMILES | TDP1 inh | DT40 TDP1 no CPT | DT40 TDP1 CPT | Six1-Eya2 inh | IL-1B inflam inh | CtBP-E1A blk
Cc1ccc(/C=N/NC(=O)c2ccncc2)s1 | 6% | 15µM* | 6.5µM* | -13 | 22 | -21
Cc1ccc(Cn2cc(/C=N/NC(=O)Cc3nnc(NC(=O)c4ccc(C)cc4)s3)c3ccccc32)cc1 | 2% | 6.5µM* | 12µM* | 1 | -17 | .
CCn1c(=O)c2sccc2n2c(CCC(=O)Nc3ccc(C(C)C)cc3)nnc12 | 4% | 23µM* | ? | . | . | .
O=C(CCNc1cccc(Cl)c1)c1cccs1 | -1% | 15µM* | 10µM* | 16 | 0 | 2
Oc1ccc2ccccc2c1CN1CCN(C/C=C/c2ccccc2)CC1 | 7% | -13% | -33% | -18 | -77* | ?
Cc1nn(C)c(C)c1NC(=O)CSc1nc(C2CC2)nc2c1cnn2-c1ccccc1 | 3% | ? | ? | -2 | 41 | -1
O=C(Nc1ccc2c(c1)OCO2)c1cccc2c1C(=O)N(Cc1cccnc1)C2 | . | ? | ? | -22 | ? | ?
CCOc1ccccc1C(=O)NC(C)CCc1ccccc1 (stereo unspecified) | . | 16µM* | ? | 7 | 13 | .
CCc1ccc(NC(=O)CSc2nc3ccsc3c(=O)n2C(C)CC)cc1 (stereo unspecified) | 4% | ? | ? | . | . | .
CCCNC(=O)C(=O)NCC(c1ccc2c(c1)OCO2)N1CCN(c2ccc(F)cc2)CC1 (stereo unspecified) | 7% | ? | ? | -7 | 16 | .
CCCNC(=O)c1ccc(SCC(=O)N(CC)CC)c([N+](=O)[O-])c1 | 5% | -2% | -16% | 1 | 15 | 1
Cc1ccccc1NC(=O)n1ncc2cc(Cl)ccc21 | . | -19% | 1% | 8 | 8 | 3
CCOc1ccc2nc(NC(=O)CSc3ccccc3)sc2c1 | 0% | 26µM* | ? | -2 | -9 | -1
CCOc1ccc(CNC(=O)CCCn2c(=O)c3cccn3c3ccc(F)cc32)cc1 | 1% | 12µM* | ? | . | . | .
O=C(Nc1cccnc1)c1ccc2c(c1)C(=O)N(Cc1cccnc1)C2=O | 0% | -14% | -2% | -2 | 58 | -4
Cc1cc(=O)n2nc(N(C)CC(=O)NCc3ccccc3C)sc2n1 | -5% | -5% | -29% | . | . | .
Cc1c(S(=O)(=O)N2CCCC2)c(=O)n(C)c(=O)n1C | . | -3% | 16% | 9 | 21 | 4
COc1ccc(C)cc1N(C(=O)c1ccccc1)c1nc2ccccc2s1 | 2% | ? | -28% | -3 | -3 | 4
Cc1cc(=O)[nH]c2nc(N)ccc12 | . | 10% | 2% | . | . | .
Cc1cc(O)c(-c2cc(C(=O)NCCc3ccc(S(N)(=O)=O)cc3)[nH]n2)cc1C | 1% | ? | -3% | 2 | 21 | -8
Cn1c(-c2cccc(Br)c2)cnc1NCc1cccc(F)c1 | 6% | ? | ? | . | . | .
O=C(c1cccc(F)c1)N1CCC2(CC1)CCN(c1ccc(-c3ccccc3)cc1)CC2 | . | 1% | 9% | . | . | .
COc1ccc(C(C(=O)NC2CCCCC2)N(CC2CCCO2)C(=O)CCCC(=O)Nc2ccccn2)cc1 (stereo unspecified) | 1% | -19% | -16% | -2 | -24 | 3
C/C(=N\NC(=S)NC1CCCCC1)c1ccccc1 | 0% | 29µM* | ? | -26 | 19 | -19
O=C(Nc1ccccc1C(F)(F)F)c1ccc(CN2CCC(Cc3ccccc3)CC2)cc1 | 3% | -96% | 18µM* | -1 | -52* | 0
SMILES | TDP1 inh | DT40 TDP1 no CPT | DT40 TDP1 CPT | Six1-Eya2 inh | IL-1B inflam inh | CtBP-E1A blk
CCOC(=O)c1c(S(=O)(=O)NCC(=O)Nc2ccc(F)cc2F)c(C)n(C)c1C | 0% | 14% | -14% | 1 | -13 | -6
c1csc(C2Nc3ccccc3-c3nc4ccccc4n32)c1 (stereo unspecified) | 5% | ? | 16µM* | -12 | ? | 15
C=CCn1c(C)cc(C(=O)COc2ccc(N(C)S(=O)(=O)c3ccc(NC(C)=O)cc3)cc2)c1C | 2% | 5.8µM* | 9.2µM* | -16 | -29 | -10
COc1ccc(Cc2nn3c(-c4ccccc4OC)nnc3s2)cc1 | 7% | ? | -24% | -5 | -3 | -8
Cc1cc(C)c2oc(C(=O)Nc3c(C(=O)c4ccccc4)oc4ccccc34)cc(=O)c2c1 | 6% | -21% | 14% | . | . | .
Cc1ccc2onc(CNC(=O)N3CCN(c4cc(Cl)ccc4C)CC3)c2c1 | -5% | ? | ? | . | . | .
Cc1ccc2nc(CSc3nnc(NC(=O)COc4ccccc4)s3)cc(=O)n2c1 | 5% | 1% | -8% | . | . | .
CC(C)(C)NC(=O)C(c1ccco1)N(C(=O)Cn1nnc(-c2ccc(F)cc2)n1)c1cccc(F)c1 (stereo unspecified) | 5%[56.1 µM] | 21µM* | ? | 2 | -4 | -2
O=C(N/N=C/c1ccc(N2CCCCC2)o1)c1ccccc1 | 1% | 12µM* | 9.2µM* | 2 | -96* | -4
O=C(NCCN1CCOCC1)c1ccc2c(c1)N(Cc1ccccc1F)C(=O)c1ccccc1S2 | 0% | -29% | 21µM* | -1 | -30 | -1
N#C/C(=C\N1CCOCC1)c1ccccc1 | 1% | -8% | -5% | 7 | -15 | 7
COc1ccc(C2CC(=O)c3ccccc3O2)cc1 (stereo unspecified) | 0% | ? | ? | -4 | -60* | 1
Cc1ccccc1N1CCN(C2CCCN(C(=O)c3csc(C(C)C)n3)C2)CC1 (stereo unspecified) | 4%[56.1 µM] | ? | ? | -5 | -8 | -1
CC(=O)Nc1ccc(N=c2cc([N+](=O)[O-])cc(Cl)n2O)cc1 | . | 15µM* | ? | 8 | -53* | 4
Cn1nnnc1SCc1ccc(F)cc1 | 0% | 11% | 12% | 14 | 3 | -2
Cc1ccc(/C=C/C(=O)Nc2cccc3cccnc23)o1 | 3% | 12µM* | 12µM* | -13 | 0 | -14
O=C(Nc1cccc2nsnc12)c1cccs1 | 2% | -29% | -27% | -2 | -19 | -4
